DT40 TDP1 CPT: growth inhibition of DT40 Tdp1-/-;hTDP1 cells with camptothecin (screen for TDP1 inhibitors) | chicken DT40 Tdp1-/-;hTDP1 cells + 20 nM CPT, ATP luminescence, 48 h | AID 686979 | Potency, µM (doses to about 46.2 µM), for the others: at the highest dose activity change, negative = growth inhibition, most hits filed as inhibitors | actives 12% (n = 420,000); further: potency means the concentration at half of the fitted maximal effect; on the % scale 0 is the no-effect control and ±100 the full control effect; nearly all actives have a fitted effect of over 55% in size
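Chicken DT40 Tdp1-/- cells complemented with human TDP1, 400 cells/well, exposed to compounds plus 20 nM camptothecin for at least 48 h at 37 C; viability read as ATP content by CellTiter-Glo luminescence.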
D3 antag: antagonists of human D3 dopamine receptor; P35462; D3R cells, DiscoveRx beta-arrestin luminescence, antagonist mode; stronger effect = lower value; max response, negative = inhibition, %; actives 2.5% (n = 360,000); AID 652054; in the data active means max response below about -50%; inconclusive means no clear call, values can overlap the other calls; further: on the % scale 0 is the no-effect control and ±100 the full control effect
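Cells expressing the human receptor were seeded at 1500 cells/well, incubated overnight at 37 degrees C in 5% CO2, then exposed to library compounds with dopamine controls for 90 minutes at 37 degrees C before luminescent detection.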
ClpP mod: qHTS Assay for Activators of ClpP; actives 1.9% (n = 340,000); purified B. subtilis ClpP, FRET peptide cleavage, 20 min; ATP-dependent Clp protease proteolytic subunit (Bacillus subtilis (strain 168)), P80244; AID 651965, 2013; Potency, µM (top dose mostly 57.5 µM), inactives show top-dose activity change, negative = active; active means well fitted falling curve with a large enough effect; inconclusive means small, poorly fitted or top-dose-only effect; inactive means no such curve, though single readings can be large or run the other way; further: potency means the concentration at half of the fitted maximal effect; the source files actives as falling curves though it sought activators and does not explain the sign; nearly all actives have a fitted effect of over 65% in size
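ClpP 10 microg/mL final, pH 8 Tris/KCl buffer with BSA, glycerol, Tween-20; compound pinned in; FRET-FV substrate; RT 20 min; Ex320/Em430; ΔFRET vs ADEP 5.8 microM, DMSO, no enzyme.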
DRD3 agonist: activates the human D3 dopamine receptor | P35462 | D3R DiscoveRx beta-arrestin cells, luminescence, 90 min | max activation, % | actives 0.58% (n = 410,000) | AID 652048; in the data active means max activation above about 30%; further: 0% is about no effect
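Agonist mode: compounds and dopamine controls were applied to plated cells for 90 min at 37 degrees C after an overnight attachment at 1500 cells/well. Luminescent read-out followed 30 - 60 minutes at room temperature with DiscoveRx detection reagent.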
TDP1 cell noCPT: qHTS for Inhibitors of human tyrosyl-DNA phosphodiesterase 1 (TDP1): qHTS in cells in absence of CPT. DT40 Tdp1-/- hTDP1 cells, no CPT, ATP luminescence, 48 h. Potency, µM (doses to about 46.2 µM), for inactives: top-dose activity change, negative = growth inhibition, actives largely listed as inhibitors. actives 15% (n = 420,000); further: potency means the concentration at half of the fitted maximal effect; on the % scale 0 is the no-effect control and ±100 the full control effect; nearly all actives have a fitted effect of over 55% in size
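Luminescent ATP content (CellTiter-Glo) served as the growth readout. Knockout chicken DT40 cells expressing human TDP1 were exposed to compounds without camptothecin for a minimum 48 hr at 37 °C.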
IL-1B inflam inh: blocks inflammasome-driven IL-1 beta release. actives 4.7% (n = 360,000). activity change, % at 57.5 µM. THP-1 LPS/ATP IL-1B secretion, AlphaLISA, 16 h; stronger effect = lower value; in the data active means activity change below about -50%; inconclusive means mostly about -30% to -49%; further: on the % scale 0 is the no-effect control and ±100 the full control effect
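THP-1 cells pretreated 1 hr with compounds (up to 57.5 uM final), then stimulated with LPS (250 ng/mL final) plus ATP (1.25 mM final); secreted IL-1B measured by AlphaLISA after 16 hr, decreased signal indicating inhibition.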
An asterisk follows results filed as active. Only some compounds are listed: those with a hit (about 21% of all), similar ones and a draw of the others. Unless noted, the call rests on the fitted dose curve; in most records, active means well fitted inhibition curve with a large enough effect; inconclusive means small, poorly fitted or top-dose-only effect; inactive means flat fitted curve, though single readings scatter.

What do the screens show for `O=C(CN(Cc1ccccc1)S(=O)(=O)c1ccc2c(c1)OCCO2)N/N=C/c1cccc(Br)c1`?
DT40 TDP1 CPT: inconclusive; D3 antag: -1.9; ClpP mod: -1.2%; DRD3 agonist: -4.9; TDP1 cell noCPT: inconclusive; IL-1B inflam inh: -13.4

Results for O=C(O)c1ccc(NCc2cccnc2)c([N+](=O)[O-])c1 ?
DT40 TDP1 CPT: -4.7%; D3 antag: -82.6*; ClpP mod: 0.5%; DRD3 agonist: -5.5; TDP1 cell noCPT: 5.9%; IL-1B inflam inh: 10.8

What do the screens show for `Cc1ccc(CSc2nc3ccc(NC(=O)COc4ccccc4)cc3s2)cc1`?
DT40 TDP1 CPT: 14.6µM*; ClpP mod: -1.5%; DRD3 agonist: 6.4; TDP1 cell noCPT: inconclusive

Results for COc1ccc(C(C)=O)cc1CC1(C)C(=O)Nc2ccc(OC(F)(F)F)cc21 (centres undefined) ?
DT40 TDP1 CPT: inconclusive; D3 antag: inconclusive; ClpP mod: -2.2%; DRD3 agonist: -9.0; TDP1 cell noCPT: inconclusive; IL-1B inflam inh: 2.5

How did COc1ccc(CN2C(=O)C(C)Nc3ncnc(N4CCOCC4)c32)cc1 (centres undefined) do in these assays?
DT40 TDP1 CPT: inconclusive; D3 antag: -1.0; ClpP mod: -0.3%; DRD3 agonist: -4.8; TDP1 cell noCPT: inconclusive; IL-1B inflam inh: 93.0

Results for O=C(c1ccccc1)N(C(=O)c1ccccc1)N1CCCC1 ?
DT40 TDP1 CPT: -18.5%; D3 antag: 1.3; DRD3 agonist: 12.2; TDP1 cell noCPT: -20.0%; IL-1B inflam inh: 6.4

How did O=C(c1ccncc1)N1CCC2(CC1)CCN(c1ccncc1)CC2 do in these assays?
DT40 TDP1 CPT: 16.2%; TDP1 cell noCPT: -12.7%

Results for Cc1cc(C)cc(NC(=O)c2ccc(NC(=O)c3ccco3)cc2)c1 ?
DT40 TDP1 CPT: 20.6µM*; D3 antag: -17.8; ClpP mod: -0.2%; DRD3 agonist: -2.9; TDP1 cell noCPT: inconclusive

Results for CC1=NN(C(N)=S)C(=O)C1N=Nc1c(Br)cc(Br)cc1Br (centres undefined) ?
DT40 TDP1 CPT: -28.1%; D3 antag: -12.1; DRD3 agonist: 12.0; TDP1 cell noCPT: -28.2%; IL-1B inflam inh: 8.0

Results for Cc1ccc(C)c(N2CCN(S(=O)(=O)c3ccc4[nH]c5c(c4c3)CCCC5)CC2)c1 ?
DT40 TDP1 CPT: inconclusive; ClpP mod: inconclusive; DRD3 agonist: 4.3; TDP1 cell noCPT: inconclusive

How did CC(C)(C)c1ccc(C(=O)NC(=S)NNC(=O)c2cccs2)cc1 do in these assays?
DT40 TDP1 CPT: 23.1µM*; D3 antag: 1.8; ClpP mod: -3.2%; DRD3 agonist: 3.0; TDP1 cell noCPT: 13µM*; IL-1B inflam inh: 0.0

Results for CCOC(=O)c1ccc(NC(=O)CC(C)n2nc(C)cc2C)cc1 (centres undefined) ?
DT40 TDP1 CPT: inconclusive; ClpP mod: 0.2%; DRD3 agonist: 1.2; TDP1 cell noCPT: inconclusive

Results for c1ccc(CNCCNCc2ccccc2)cc1 ?
DT40 TDP1 CPT: -3.2%; DRD3 agonist: -25.0; TDP1 cell noCPT: -28.7%

Results for CCOCCCn1c(SCC(=O)NC2CCCCC2)nc2ccccc2c1=O ?
DT40 TDP1 CPT: inconclusive; D3 antag: 21.9; ClpP mod: -2.5%; DRD3 agonist: 1.6; TDP1 cell noCPT: inconclusive; IL-1B inflam inh: 3.3

What do the screens show for `O=C1C2CC=CCC2C(=O)N1c1ccc(NCCc2ccccc2F)c([N+](=O)[O-])c1` (centres undefined)?
DT40 TDP1 CPT: inconclusive; D3 antag: 1.7; ClpP mod: -1.4%; DRD3 agonist: 7.1; TDP1 cell noCPT: inconclusive; IL-1B inflam inh: -5.4

What do the screens show for `CN(C)c1ccc(-c2cncnc2NCc2ccccc2)cc1`?
DT40 TDP1 CPT: -29.7%; TDP1 cell noCPT: -26.0%

Results for O=S(=O)(Nc1cccnc1Cl)c1ccc(F)cc1 ?
DT40 TDP1 CPT: -13.2%; D3 antag: -6.3; DRD3 agonist: 2.0; TDP1 cell noCPT: -8.6%; IL-1B inflam inh: 2.9

Results for Cc1ccc(C(=O)N2c3ccccc3N(Cc3ccccc3)C(=O)C2(C)C)cc1 ?
DT40 TDP1 CPT: 14.6µM*; D3 antag: -23.1; ClpP mod: -2.0%; DRD3 agonist: -19.4; TDP1 cell noCPT: 20µM*; IL-1B inflam inh: -67.8*

Results for O=Cc1ccsc1B(O)O ?
DT40 TDP1 CPT: -3.4%; ClpP mod: -1.2%; TDP1 cell noCPT: -0.8%

How did CN1C(=O)[C@H]2[C@@H](c3ccc(C(F)(F)F)cc3)N[C@]3(CCCN(Cc4ccc(Br)cc4)C3=O)[C@H]2C1=O do in these assays?
DT40 TDP1 CPT: 14.6µM*; D3 antag: 30.8; ClpP mod: 0.9%; DRD3 agonist: 10.5; TDP1 cell noCPT: 16.4µM*; IL-1B inflam inh: -18.7

How did COc1ccccc1CCC(=O)OCC(=O)Nc1ccc(C(N)=O)cc1 do in these assays?
DT40 TDP1 CPT: 14.6µM*; D3 antag: -1.5; DRD3 agonist: 4.3; TDP1 cell noCPT: -99.2%; IL-1B inflam inh: 19.0

Results for COCCN1C(=O)COc2ccccc2C1C(=O)NC(C)(C)C (centres undefined) ?
DT40 TDP1 CPT: -3.9%; D3 antag: 1.3; ClpP mod: 0.3%; DRD3 agonist: -0.1; TDP1 cell noCPT: -0.5%; IL-1B inflam inh: 14.0

How did O=C(N/N=C/c1cccs1)c1cc(C2CC2)nc2ccccc12 do in these assays?
DT40 TDP1 CPT: 3.66µM*; D3 antag: inconclusive; ClpP mod: -2.4%; DRD3 agonist: -9.6; TDP1 cell noCPT: 2.91µM*; IL-1B inflam inh: 57.9

How did CCn1c(C)nc2cc(C(=O)NNC(=O)c3ccc(C)cc3)ccc21 do in these assays?
DT40 TDP1 CPT: -3.0%; D3 antag: 3.3; ClpP mod: -19.1%; DRD3 agonist: 1.5; TDP1 cell noCPT: -23.1%; IL-1B inflam inh: 9.7

What do the screens show for `COCCCNC(=O)CC1C[C@H](C(=O)N2CCOCC2)[C@@]2(CCC3CCCC3)c3[nH]c4ccc(OC)cc4c3CCN2C1=O` (some centres undefined)?
DT40 TDP1 CPT: inconclusive; D3 antag: -6.6; ClpP mod: -0.4%; DRD3 agonist: 8.9; TDP1 cell noCPT: -21.5%; IL-1B inflam inh: -1.9

What do the screens show for `COc1ccc(C(=O)Nc2cccc3c2CCCC3)cc1`?
DT40 TDP1 CPT: 10.3µM*; D3 antag: -15.5; ClpP mod: -8.3%; DRD3 agonist: -23.2; TDP1 cell noCPT: 5.8µM*; IL-1B inflam inh: 3.8
